We go through 30 compounds from PubChem BioAssay (Tox21).

Experiment [1] is described as follows: qHTS assay to identify small molecule antagonists of the estrogen related receptor (ERR) signaling pathway from Tox21 library - cell viability counter screen (AID 1224834). Also: nearly all actives have a fitted effect of over 30% in size. Also: potency is read from the fitted curve at half-maximal effect. Summed up:
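Fluorescence from CellTiter-Fluor gives the viability read-out, taken 30 min after reagent addition. Before that, ERR cells seeded 6 h earlier were incubated with compounds for 17.5 h at 37 C.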

For experiment [2], the target named is Luciferin 4-monooxygenase (Photinus pyralis) (UniProt P08659). In words: qHTS assay to identify small molecule inhibitors of firefly luciferase (AID 1224835). Also: nearly all actives have a fitted effect of over 25% in size. Also: potency is read from the fitted curve at half-maximal effect. The essentials: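 Quantitative HTS format; KM concentrations of both substrates. Purified P. pyralis FLuc activity quantified from luminescence images.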
Chain of Luciferin 4-monooxygenase (Photinus pyralis) (P08659 whole entry, looked up): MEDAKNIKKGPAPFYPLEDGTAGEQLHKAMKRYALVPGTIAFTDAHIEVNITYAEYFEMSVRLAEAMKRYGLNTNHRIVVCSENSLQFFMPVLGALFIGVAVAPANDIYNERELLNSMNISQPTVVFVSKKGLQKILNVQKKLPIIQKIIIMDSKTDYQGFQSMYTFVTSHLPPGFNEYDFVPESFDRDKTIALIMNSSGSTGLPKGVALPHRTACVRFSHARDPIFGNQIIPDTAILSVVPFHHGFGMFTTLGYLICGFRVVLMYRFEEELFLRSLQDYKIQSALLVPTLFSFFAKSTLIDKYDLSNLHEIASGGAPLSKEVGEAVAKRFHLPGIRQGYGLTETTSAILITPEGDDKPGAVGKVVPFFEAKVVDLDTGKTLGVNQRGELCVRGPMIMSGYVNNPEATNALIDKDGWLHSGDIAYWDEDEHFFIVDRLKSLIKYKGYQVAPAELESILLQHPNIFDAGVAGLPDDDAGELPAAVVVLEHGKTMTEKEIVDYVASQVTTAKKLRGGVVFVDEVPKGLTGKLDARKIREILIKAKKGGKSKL
The nature of experiment [3]: qHTS assay to identify small molecule agonists of the constitutive androstane receptor (CAR) signaling pathway - cell viability counter screen (AID 1224836). Also: nearly all actives have a fitted effect of over 45% in size. Also: potency is read from the fitted curve at half-maximal effect. As to viability change, negative = cytotoxic: series mostly up to about 92 µM. The essentials:
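Fluorescence from CellTiter-Fluor indicates live cells after 23 h exposure. The human hepatoma line expresses hCAR and a CYP2B6-2.2kb reporter. Incubation medium contains 0.75 uM PK11195 (final).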
A general note: qHTS replaces the single test concentration by a dilution series.

A short description of experiment [4]: qHTS assay to identify small molecule antagonists of the constitutive androstane receptor (CAR) signaling pathway - cell viability counter screen (AID 1224837). Also: nearly all actives have a fitted effect of over 45% in size. Also: potency is read from the fitted curve at half-maximal effect. As to activity change, negative = cytotoxicity: series mostly up to about 92 µM. Summed up:
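HepG2-CYP2B6-hCAR cells, 2500/well, 4 hr pre-incubation; compound titration, 15 conc.; CITCO 50 nM final; 23 hr, 37 C/5% CO2; CellTiter-Fluor, fluorescence intensity.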

The nature of experiment [5]: qHTS assay to identify small molecule antagonists of the estrogen related receptor signaling pathway with the pleiotropic PPARgamma coactivator (PGC) from Tox21 10K library - cell viability counter screen (AID 1224840; active = well fitted cell-killing curve with a large enough effect in the repeat runs, not every such curve was filed as active; also: nearly all actives have a fitted effect of over 40% in size; also: potency is read from the fitted curve at half-maximal effect). Summed up:
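PGC/ERR cells, 2,000/well; 6 h pre-incubation 37 C/5% CO2; cpd in DMSO via pin tool; 17.5 h 37 C; CellTiter-Fluor, 30 min; fluorescence.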

A short description of experiment [6]: qHTS assay to identify small molecule antagonists of the estrogen related receptor signaling pathway with the pleiotropic PPARgamma coactivator (PGC) from Tox21 10K library (AID 1224841; call rule not given here; also: actives are mostly falling curves and most rising ones were filed inactive; nearly all actives have a fitted effect of over 50% in size; also: potency is read from the fitted curve at half-maximal effect; as to activity, negative = inhibition: series mostly up to about 92 µM). The essentials: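 PGC/ERR cell line, 2,000 cells/well; 6 h pre-incubation 37 C/5% CO2; compounds (DMSO) pinned in; 18 h, 37 C; One-Glo, 30 min RT; luminescence.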
A short description of experiment [7]: qHTS assay to identify small molecule agonists of the estrogen related receptor signaling pathway with the pleiotropic PPARgamma coactivator (PGC) from Tox21 10K library (AID 1224842). Also: nearly all actives have a fitted effect of over 15% in size. Summed up: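 PGC/ERR reporter cells (NTP line) were seeded 2,000 per well, rested 6 h at 37 C/5% CO2, then pin-dosed with compounds in DMSO for 18 h at 37 C; luciferase read by One-Glo luminescence after 30 min at room temperature.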

Experiment [8] deals with Thyrotropin receptor (Homo sapiens) (UniProt P16473). In words: qHTS assay to identify small molecule agonists of the thyroid stimulating hormone receptor (TSHR) signaling pathway (AID 1224843; calls by dose curve; also: nearly all actives have a fitted effect of over 45% in size; also: potency is read from the fitted curve at half-maximal effect). Summed up: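 Cell line HEK293 with TSHR; density 800/well. Exposure 30 min RT. Readout HTRF cAMP (cAMP-d2/anti-cAMP-cryptate), 1 h RT before reading.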
Chain of Thyrotropin receptor (Homo sapiens) (P16473 whole entry, looked up): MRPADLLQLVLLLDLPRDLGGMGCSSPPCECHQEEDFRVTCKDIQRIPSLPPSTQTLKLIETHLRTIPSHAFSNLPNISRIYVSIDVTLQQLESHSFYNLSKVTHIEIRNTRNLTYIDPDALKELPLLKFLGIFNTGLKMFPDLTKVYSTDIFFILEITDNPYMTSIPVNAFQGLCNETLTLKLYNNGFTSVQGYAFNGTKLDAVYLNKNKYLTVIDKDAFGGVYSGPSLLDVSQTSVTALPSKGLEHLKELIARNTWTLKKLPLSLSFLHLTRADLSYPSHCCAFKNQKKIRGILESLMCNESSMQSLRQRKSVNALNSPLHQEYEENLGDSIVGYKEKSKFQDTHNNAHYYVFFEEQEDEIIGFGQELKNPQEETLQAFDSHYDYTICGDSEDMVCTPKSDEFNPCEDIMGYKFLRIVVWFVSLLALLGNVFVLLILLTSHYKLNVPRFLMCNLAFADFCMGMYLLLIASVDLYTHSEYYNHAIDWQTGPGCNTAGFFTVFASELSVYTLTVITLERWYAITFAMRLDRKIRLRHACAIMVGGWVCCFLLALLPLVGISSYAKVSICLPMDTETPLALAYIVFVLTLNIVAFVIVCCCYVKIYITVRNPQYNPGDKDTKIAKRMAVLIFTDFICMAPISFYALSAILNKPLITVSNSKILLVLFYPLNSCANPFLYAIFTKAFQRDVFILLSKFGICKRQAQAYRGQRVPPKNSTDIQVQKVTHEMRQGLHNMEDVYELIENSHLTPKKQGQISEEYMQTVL
Experiment [9] has as its target Nuclear receptor subfamily 1 group I member 3 (Homo sapiens) (UniProt Q14994). As to the kind of experiment: qHTS assay to identify small molecule agonists of the constitutive androstane receptor (CAR) signaling pathway (AID 1224839).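 Also: HepG2 cells stably carrying human CAR and a CYP2B6 luciferase reporter; series mostly up to about 92 µM; nearly all actives have a fitted effect of over 15% in size.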 The essentials: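 Stable hCAR/CYP2B6-2.2kb HepG2 line in DMEM with 10% FBS; compounds (15 concentrations) and 0.75 uM PK11195 final, 24 h at 37 C/5% CO2, then ONE-Glo luminescence after 30 min.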

Experiment [10] shares this target. In words: qHTS assay to identify small molecule antagonists of the constitutive androstane receptor (CAR) signaling pathway (AID 1224838).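 Also: HepG2 cells stably expressing hCAR with CYP2B6 luciferase reporter stimulated by CITCO; nearly all actives have a fitted effect of over 40% in size.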 Also: potency is read from the fitted curve at half-maximal effect. The essentials: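 HepG2-CYP2B6-hCAR cells; 4 h pre-incubation; cpd (15 conc) + CITCO 50 nM final; 24 h, 37 C/5% CO2; ONE-Glo, luminescence.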

Values joined by “and” are separate entries in the source; they are usually repeats but may differ in a detail not shown here. Identical values can stand only once. Inconclusive results are not listed. Values without a mark were called inactive. Active and inactive are the calls of the source. Unless noted, calls follow the shape of the dose curve; as a rule, active = well fitted curve in the direction sought with a large enough effect in the repeat runs; inconclusive = weak or mixed curves; inactive = no such curve, though single readings can be large; an effect the other way counts as inactive or inconclusive.
% is scaled to controls: 0 for no effect and ±100 for the full control effect.

Chain of Nuclear receptor subfamily 1 group I member 3 (Homo sapiens) (Q14994 whole entry, looked up): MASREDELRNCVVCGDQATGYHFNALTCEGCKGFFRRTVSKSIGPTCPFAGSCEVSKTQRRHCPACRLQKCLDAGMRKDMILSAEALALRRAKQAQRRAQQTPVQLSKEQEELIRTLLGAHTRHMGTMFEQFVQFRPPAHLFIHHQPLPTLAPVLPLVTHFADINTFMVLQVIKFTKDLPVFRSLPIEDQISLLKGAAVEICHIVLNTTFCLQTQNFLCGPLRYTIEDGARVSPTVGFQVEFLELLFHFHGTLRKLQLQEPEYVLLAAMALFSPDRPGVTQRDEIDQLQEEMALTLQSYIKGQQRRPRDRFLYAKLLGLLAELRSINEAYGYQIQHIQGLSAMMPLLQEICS

Regarding `CCN(CC)CCN1C(=O)CN=C(c2ccccc2F)c2cc(Cl)ccc21`, the Potency result in experiment [1], in [2], in experiment [3], in experiment [4], in [5] and in [6] was “inactive” in each case. Further, the Potency result in experiment [7] and in experiment [8] was “inactive” each time.
On to `CC(C)=CC1C(C(=O)OC(C#N)c2cccc(Oc3ccccc3)c2)C1(C)C` (stereo not drawn), for which the Potency entry in experiment [1], in experiment [2], in experiment [3], in experiment [4], in experiment [5] and in experiment [6] was “inactive” in each case. For the same compound, the Potency entry in experiment [7] is “inactive”.
For `Clc1ccc(C(Cl)(Cl)Cl)cc1Cl`, the Potency result in [1], in [2], in [3], in experiment [4] and in experiment [5] was “inactive” each time.
Turning to `O=C(O)[C@H](O)[C@@H](O)C(=O)O`, the Potency result in experiment [1], in experiment [2] and in experiment [5] was “inactive” throughout.
Take `CCN1CCC2(CC1)COc1cc3c(cc12)N(C(=O)c1ccc(-c2ccc(-c4nnc(C)o4)cc2C)cc1)CC3`: the Potency in experiment [1] is 17.8 µM (active); in experiment [4], 50.2 µM (active); in experiment [5] it was 17.8 µM (active); in [6] it was 7.96 µM (active). For the same compound, the Potency entry in experiment [2], in experiment [9] and in [7] was “inactive” throughout.
In the case of `Nc1c(Cl)c(Cl)c(Cl)c(Cl)c1Cl`, the Potency entry in experiment [1], in experiment [3], in [4], in experiment [10] and in experiment [5] was “inactive” throughout.
As to `O=P(Cl)(Cl)Cl`, the Potency result in experiment [1], in [3], in [4], in experiment [10], in [9] and in experiment [5] was “inactive” in each case. Also, the Potency result in experiment [8] was “inactive”.
For the compound `CCCCON=O`, the Potency result in [1], in experiment [3], in [4], in [10], in experiment [9] and in experiment [5] was “inactive” each time. In addition, the Potency entry in experiment [7] and in [8] was “inactive” in each case. Further, the Potency in experiment [6] is 49.8 µM (active).
With `O=[N+]([O-])c1ccc(Cl)c(Cl)c1Cl`, the Potency entry in experiment [1], in experiment [3], in experiment [4], in [10], in [9] and in experiment [5] was “inactive” throughout. The Potency entry in experiment [6], in [7] and in experiment [8] was “inactive” each time.
As for `[F][Sn]([c]1ccccc1)([c]1ccccc1)[c]1ccccc1`, the Potency in [1] is 1.09 µM (active); in experiment [2] it was 5.03 µM (active); in experiment [4], 1.09 µM (active); in [5], 0.611 µM (active). Also, the Potency entry in [7] is “inactive”.
With `C[C@@H]1CC2=CC(=O)CC[C@@H]2[C@H]2CC[C@@]3(C)[C@@H](CC[C@]3(C)O)[C@@H]21`, the Potency entry in experiment [1], in experiment [3], in experiment [4], in experiment [10], in experiment [9] and in [5] was “inactive” in each case. Besides, the Potency entry in [7] and in [8] was “inactive” in each case.
On to `OCC(Br)CBr` (stereo not drawn), for which the Potency entry in [1], in experiment [3], in experiment [4], in [10], in [9] and in [5] was “inactive” in each case. The Potency result in [8] was “inactive”.
Take `Clc1ccc(C2(Cn3cncn3)OCCO2)c(Cl)c1`: the Potency result in experiment [1], in experiment [3], in experiment [4], in [10], in experiment [9] and in experiment [5] was “inactive” each time. Further, the Potency result in [6], in experiment [7] and in experiment [8] was “inactive” throughout.
Turning to `NC(=O)C(Cl)Cl`, the Potency entry in experiment [1], in experiment [2], in [4] and in [5] was “inactive” in each case.
For the compound `O=C(CCCCl)c1ccc(F)cc1`, the Potency entry in experiment [1], in experiment [4], in [10], in experiment [5], in experiment [6] and in [7] was “inactive” in each case. The Potency result in experiment [8] is “inactive”. The Potency in [2] is 15.5 µM (active).
For `CN1C2CCC(C)(C)C1CC(OC(=O)C(O)(c1cccs1)c1cccs1)C2` (stereo not drawn), the Potency result in experiment [1], in [2], in experiment [4], in [10], in experiment [9] and in experiment [5] was “inactive” each time. For the same compound, in [8], the Potency entry was “inactive”.
For the compound `CC(C)N(C(=O)SC/C(Cl)=C/Cl)C(C)C`, the Potency entry in [1], in experiment [2], in experiment [4], in experiment [9] and in [5] was “inactive” throughout. Besides, the Potency in experiment [8] was 17.3 µM (active).
Consider `CCC(C)Br` (stereo not drawn), for which the Potency entry in [1], in experiment [3], in [4], in experiment [10], in experiment [9] and in experiment [5] was “inactive” each time. In addition, the Potency result in [8] is “inactive”.
Take `COCCC#N`: the Potency result in [1], in [2], in experiment [4], in [5] and in experiment [8] was “inactive” in each case.
On to `[Cl][Hg][c]1ccccc1`, for which the Potency in experiment [1] was 3.44 µM (active); in experiment [3], 6.86 µM (active); in [4] it was 4.33 µM (active); in [10], 3.86 µM (active); in [5] it was 2.43 µM (active). Moreover, the Potency entry in [9] is “inactive”.
As for `CCn1cc[n+](C)c1` (tested in a mixture with another compound), the Potency result in experiment [1], in [2], in [4] and in [5] was “inactive” each time.
As for `ClSC(Cl)(Cl)Cl`, the Potency entry in [1], in [3], in experiment [4], in experiment [10], in experiment [9] and in [5] was “inactive” in each case. For the same compound, the Potency result in [6], in experiment [7] and in [8] was “inactive” each time.
Take `CCCCC(CC)COC(=O)OOC(C)(C)C` (stereo not drawn): the Potency entry in experiment [1], in [2], in experiment [4], in experiment [9] and in [5] was “inactive” in each case.
Take `CCCCN(CCCC)C(=S)[S-].CCCCN(CCCC)C(=S)[S-].[Ni+2]`: the Potency result in experiment [1], in [2], in experiment [4], in experiment [5] and in [7] was “inactive” each time. For the same compound, in experiment [6], the Potency was 0.237 µM (active).
Take `CC(C)N(C(=O)CCl)c1ccccc1`: the Potency in experiment [1] is 21.7 µM (active); in experiment [3], 68.6 µM (active) and 61.1 µM (active); in experiment [4], 54.5 µM (active) and 48.6 µM (active); in experiment [10], 54.5 µM (active) and 38.6 µM (active); in experiment [5] it was 30.6 µM (active); in experiment [6], 9.69 µM (active) and 6.11 µM (active). Further, the Potency result in experiment [9], in [7] and in experiment [8] was “inactive” throughout.
Turning to `O=[N+]([O-])C(Br)Br`, the Potency entry in experiment [1], in experiment [3], in experiment [4], in experiment [10], in experiment [9] and in experiment [5] was “inactive” throughout. In addition, the Potency result in experiment [6], in [7] and in experiment [8] was “inactive” each time.
Regarding `CO/N=C(/C1=NOCCO1)c1ccccc1Oc1ncnc(Oc2ccccc2Cl)c1F`, the Potency in [1] is 27.3 µM (active). The Potency result in [2] and in experiment [10] was “inactive” each time.
On to `Oc1cccc(Cl)c1Cl`, for which the Potency entry in experiment [1], in [3], in experiment [4], in experiment [10], in experiment [9] and in experiment [5] was “inactive” throughout. Also, the Potency result in experiment [7] and in experiment [8] was “inactive” each time.
On to `Clc1c(Cl)c(Cl)c(Cl)c(Cl)c1Cl`, for which the figures for the viability change, negative = cytotoxic in experiment [1], in experiment [3] and in experiment [5] were 3.08% [at 8.39 µM], -2.28% [at 8.39 µM] and 8.1% [at 8.39 µM], respectively. For the same compound, in experiment [4], the activity change, negative = cytotoxicity was 2.2% [at 8.39 µM]. Besides, the activity, negative = inhibition in experiment [10] was 2.04% [at 8.39 µM]. Also, the activation is -1% [at 8.39 µM] in experiment [9] and -17.5% [at 8.39 µM] in experiment [8].
For the compound `O=C(Cl)c1ccccc1F`, the Potency entry in experiment [1], in experiment [2], in [4], in experiment [9], in experiment [5] and in experiment [8] was “inactive” each time.
